LmPK inhibitor: qHTS Assay for Inhibitors of Leishmania Mexicana Pyruvate Kinase (LmPK); Q27686; Potency, µM (top dose mostly 57.5 µM), for the others: at the highest dose activity change, negative = inhibition, actives largely listed as inhibitors; AID 1721, 2009; 0.37% of 290,000 active; purified LmPK, Kinase-Glo ATP luminescence, 1 h; further: on the % scale 0 is the no-effect control and ±100 the full control effect
Target sequence (Q27686 whole entry, looked up): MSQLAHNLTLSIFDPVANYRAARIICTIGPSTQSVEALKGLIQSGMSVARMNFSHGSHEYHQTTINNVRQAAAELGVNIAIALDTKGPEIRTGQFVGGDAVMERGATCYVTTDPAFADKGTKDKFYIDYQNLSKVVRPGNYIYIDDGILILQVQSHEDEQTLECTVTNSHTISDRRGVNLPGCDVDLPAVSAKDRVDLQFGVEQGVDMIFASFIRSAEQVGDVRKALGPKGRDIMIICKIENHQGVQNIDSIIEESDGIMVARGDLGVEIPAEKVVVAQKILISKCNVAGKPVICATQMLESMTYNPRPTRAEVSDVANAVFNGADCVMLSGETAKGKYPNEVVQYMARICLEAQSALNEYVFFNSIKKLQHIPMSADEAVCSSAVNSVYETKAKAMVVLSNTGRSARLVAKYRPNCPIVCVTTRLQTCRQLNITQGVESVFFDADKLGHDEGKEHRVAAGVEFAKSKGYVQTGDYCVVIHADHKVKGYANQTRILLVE
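Kinase-Glo luminescence read after 1 h RT reaction of 0.1 nM LmPK with 0.5 mM PEP and 0.1 mM ADP. Activity scaled between uninhibited and enzyme-free controls.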
SARS PLP yeast: qHTS of Yeast-based Assay for SARS-CoV PLP; 0.19% of 330,000 active; S. cerevisiae expressing SARS-CoV PLpro, growth rescue; Potency, µM (top dose mostly 32.9 µM), for inactives: at the top dose activity, positive = growth rescue, most hits filed as activators; AID 485353, 2010; calls by dose curve; further: 0% is about no effect; nearly all actives have a fitted effect of over 55% in size
NS1 function inh: qHTS Assay for Inhibitors of Influenza NS1 Protein Function | Potency, µM (titrated, usually from 46.1 µM), inactives show top-dose activity, positive = more growth | AID 2326, 2010 | 0.4% of 270,000 active; calls by dose curve; further: actives are rising curves; nearly all actives have a fitted effect of over 50% in size
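S. cerevisiae expressing influenza A NS1, grown in glucose, washed, then diluted 1:100 into pH 6.0 -URA galactose medium with 23 nl compound. Growth recovery read as OD600; NS1-free strain serves as control.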
TbPYK inhibitor: qHTS of Trypanosoma Brucei Inhibitors; pyruvate kinase (Trypanosoma brucei), Q57TT1; TbPYK enzyme, Kinase-Glo Plus ATP luminescence, 45 min; Potency, µM (titrated, usually from 76.8 µM), inactives show at the top dose activity, negative = inhibition, most hits filed as inhibitors; 0.12% of 410,000 active; AID 624173, 2012; further: on the % scale 0 is the no-effect control and ±100 the full control effect; nearly all actives have a fitted effect of over 50% in size
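Luminescent Kinase-Glo Plus end-point after 45 min room-temperature reaction of T. brucei pyruvate kinase started with 130 uM ADP (final). Buffer TEA 50 mM pH 7.2 with KCl, MgCl2, BSA, Tween-20; titration-based qHTS with fitted concentration-effect curves.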
Sm TGR inh: qHTS Assay for the Inhibitors of Schistosoma Mansoni Peroxiredoxins. purified TGR, DTNB reduction, TNB absorbance 405 nm. 3% of 360,000 active. Potency, µM (titrated, usually from 114 µM), for the others: top-dose activity change, negative = inhibition, hits mostly inhibitors. Schistosoma mansoni thioredoxin glutathione reductase (TGR), Q962Y6; further: on the % scale 0 is the no-effect control and ±100 the full control effect; nearly all actives have a fitted effect of over 60% in size
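Kinetic colorimetric format: TGR-catalysed, NADPH-driven DTNB reduction monitored via TNB absorbance. Enzyme dispensed at 20 nM; compound exposure 15 min at room temperature before reaction start.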
RE007 growth inh: qHTS Assay for Inhibitors of the HIV-1 protein Vpr | S. pombe RE007 Vpr strain, BacTiter-Glo ATP luminescence, 24 h | Potency, µM (titrated, usually from 92.2 µM), inactives show at the highest dose activity change, negative = less growth, actives largely listed as inhibitors | 0.21% of 360,000 active; active means well fitted falling curve with a large enough effect; inconclusive means small, poorly fitted or top-dose-only effect; inactive means no such curve, though single readings can be large or run the other way; further: on the % scale 0 is the no-effect control and ±100 the full control effect; nearly all actives have a fitted effect of over 50% in size
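Fission yeast strain RE007, carrying one chromosomally integrated HIV-1 vpr copy, was seeded at OD 0.01 in PMG+AL medium with 23 nL pinned compound. After 24 h at 30 °C and 99% humidity, viability was read by BacTiter-Glo luminescence.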
Numbers without * were called inactive; ? = inconclusive; / = no result given; [ ] = dose if it differs, or a comment. Shown are actives, neighbours in structure and some others; about 3.3% of the full set was active somewhere. Unless noted, the call rests on the fitted dose curve; in most records, active means well fitted curve in the direction sought with a large enough effect; inconclusive means small, poorly fitted or top-dose-only effect, or another doubt; inactive means no such curve, though single readings can be large; an effect the other way counts as inactive or inconclusive. Potency means the concentration at half of the fitted maximal effect.

SMILES | LmPK inhibitor | SARS PLP yeast | NS1 function inh | TbPYK inhibitor | Sm TGR inh | RE007 growth inh
COc1ccc(Cn2ccc3nc(C)c(C(=O)N4CCN(c5ccccc5F)CC4)cc3c2=O)cc1 | / | / | / | 4.8% | 2.4% | /
COc1ccc(C[C@H]2CN3C(=NC[C@@H]3Cc3ccccc3)N2C[C@H](C)NC(=O)CCC2CCCCC2)cc1 | 5.5% | 0.5% | 7.5% | / | -6.5% | /
Cc1ccc(/C=C/C(=O)c2ccc([N+](=O)[O-])o2)cc1 | / | 0.1% | / | -6.5% | 14.1µM* | 12.7%
O=[N+]([O-])c1ccc(SNc2ccccc2)c([N+](=O)[O-])c1 | / | / | / | -2.5% | / | -10.8%
O=[N+]([O-])c1ccc(C2=Nn3c(nnc3-c3ccc(Cl)cc3)SC2)o1 | / | / | -54.9% | / | / | /
COc1ccc(CNC(=S)Nc2ccc(OC)cc2)cc1 | 0.8% | 11.2µM* | 12.9% | -1.4% | 36.7% | 9.1%
CC(C)Oc1ccc(CCc2n[nH]c(=S)n2-c2ccccc2)cc1 | 14.1µM* | 11.1% | / | ? | -0.4% | 7.0%
O=C1C([N+](=O)[O-])=C(O)c2cccc3cccc1c23 | -13.5% | 2.4% | 9.2% | / | 39.8µM* | /
Cc1ccc(C(=O)c2c(C)oc3c2C(=O)C(=O)c2ccccc2-3)cc1 | 0.3% | -42.6% | -97.1% | 6.2% | ? | 25.1µM*
Cc1ccc(NC(=O)c2ccccc2O)cc1 | -23.6% | -85.4% | -81.2% | -7.3% | -12.5% | 31.6µM*
COc1cc(NC(=O)CSc2nc(C)c(C(=O)Nc3ccccc3)c(-c3ccc(OC)c(OC)c3)c2C#N)c(OC)cc1Cl | / | / | / | -24.9% | -0.5% | /
O=C1CC(SCCc2nc3ccccc3[nH]2)C(=O)N1c1ccc(Cl)cc1 (stereo not drawn) | 3.7% | -16.2% | 11.3% | -6.3% | ? | ?
Cc1c(/C(O)=C2/C(=O)C(=O)N(CCN3CCOCC3)C2c2ccccn2)cnn1-c1ccccc1 (stereo not drawn) | -2.1% | -1.5% | 2.0% | 0.9% | 22.4µM* | -4.0%
O=C(NCCc1cccs1)c1ccc(CS(=O)Cc2ccc(Cl)cc2)o1 (stereo not drawn) | 0.3% | -0.2% | -4.4% | 5.0% | 44.7µM* | -2.3%
CCS(=O)(=O)Nc1ccc(C2=NN(C(=O)c3ccccc3)C(c3cccs3)C2)cc1 (stereo not drawn) | 5.5% | 0.7% | 2.0% | -4.0% | -14.1% | 4.3%
C#CCOCCOCCOCCNc1nc(N2CCN(C(=O)[C@H](CCCCN)n3cc([C@@H](N)[C@H](C)CC)nn3)CC2)nc(N2CCN(C(=O)[C@H](CCCCN)n3cc([C@@H](N)CC(N)=O)nn3)CC2)n1 | / | 1.8% | / | -2.4% | / | -1.0%
CCn1c(SCC(=O)N2CCCCC2C)nnc1-c1ccco1 (stereo not drawn) | 0.4% | 0.9% | 5.6% | -4.0% | 44.7µM* | -11.6%
Cc1ccc(C(=O)C2=C(O)C(=O)N(c3ncccn3)C2c2cccc(Cl)c2)o1 (stereo not drawn) | 3.8% | 0.5% | 2.9% | / | 11.2µM* | /
CSC1=NC(C)(C)C=C(/C=C/c2ccc(Cl)cc2)N1 | 4.7% | -1.1% | / | 1.9% | 5.01µM* | -13.1%
CS(=O)(=O)c1ccc(Sc2nc3ccccc3[nH]2)c([N+](=O)[O-])c1 | -1.9% | -7.9% | -17.1% | 3.5% | -15.5% | 17.7%
COc1cccc(NC(=O)Cn2cnc3c(nc4n3CCCCC4)c2=O)c1 | / | / | / | 0.3% | 5.5% | /
COc1ccc(N2C(=O)CC(Nc3ccc(C(=O)O)cc3)C2=O)cc1OC (stereo not drawn) | 3.2% | 0.5% | / | 0.2% | 22.4µM* | 0.5%
O=C(NC1CCCCC1)C(c1cccnc1)N(C(=O)CCl)c1ccc(F)cc1 (stereo not drawn) | -0.5% | 28.3% | 11.8% | -4.6% | -5.4% | 22.2%
COc1cc2cc(CCCOC(=O)c3cc(OC)c(OC)c(OC)c3)oc(=O)c2cc1OC | / | -7.5% | / | 6.6% | / | -8.4%
COc1ccc(CCNC(=O)/C=C\c2ccccc2)cc1OC | 1.2% | 14.4% | -14.3% | -4.2% | 7.4% | 20.1%
SMILES | LmPK inhibitor | SARS PLP yeast | NS1 function inh | TbPYK inhibitor | Sm TGR inh | RE007 growth inh
O=C(O)C1(c2ccccc2)CCN(S(=O)(=O)c2ccc(Br)cc2)CC1 | 7.5% | 11.6% | -7.1% | -0.5% | 89.1µM* | 9.8%
C1=CC2c3ccccc3NC(c3ccncc3)C2C1 (stereo not drawn) | -8.2% | 0.3% | ? | ? | 2.51µM* | -18.9%
O=C(Nc1nc2cc3c(cc2s1)OCO3)c1ccco1 | 15.8µM* | -4.6% | -6.8% | -10.1% | -18.2% | ?
Cc1ccc(S(=O)(=O)c2cc(O)ccc2O)cc1C | -2.4% | 2.8% | / | -17.4% | 3.98µM* | -1.1%
CC1CN(C(=O)C(c2ccccc2)c2ccccc2)CC(C)O1 (stereo not drawn) | 5.9% | 3.9% | 11.6% | / | -27.5% | 6.6%[3.69 µM]
O=C(Nc1ccccc1)c1nnsc1S(=O)c1ccc(Cl)cc1 (stereo not drawn) | -0.3% | -40.7% | -154.2% | ? | 0.1µM* | 2.82µM*
O=C(NCc1ccccc1)c1ccc(CS(=O)(=O)c2c(Cl)cccc2Cl)o1 | / | / | / | 2.7% | -3.9% | /
O=C(O)CCc1ccc(-c2ccccc2)n1-c1cccc(Br)c1 | / | / | / | -9.7% | 15.8µM* | /
Cc1ccc(N2CC(NC(=O)C3CCCCC3)CC2=O)cc1C (stereo not drawn) | / | / | / | 3.2% | 5.6% | /
COc1ccccc1N1CCN(C(=O)Cn2ncc3c2-c2cc(C)ccc2OC3)CC1 | / | / | / | -0.6% | 1.7% | /
COc1cc2cc(C)c(SCC(=O)N3CCN(C(=O)c4ccco4)CC3)nc2cc1OC | 1.7% | -1.1% | 1.3% | -3.4% | 17.8µM* | 2.7%
CCOC(=O)c1c(C)[nH]c(CCC(=O)Nc2cc(C)cc(C)c2)c1C | / | / | / | 0.8% | -11.9% | /
CCC(=O)N1CCc2cc(S(=O)(=O)N3CCN(c4ccccc4F)CC3)ccc21 | / | / | / | 2.2% | 7.4% | /
O=C(N=C1c2ccccc2CN1c1ccc(F)c(F)c1)c1cccnc1 | 3.9% | 0.4% | 2.7% | -1.2% | 44.7µM* | -19.8%
O=C(NC(=S)NCc1ccc(F)cc1)c1ccccc1 | 3.5% | 19.8% | -19.7% | -9.1% | 17.8µM* | -25.7%
COc1ccc(OCCCC(=O)OCC(=O)c2ccc3c(c2)NC(=O)CO3)cc1 | / | -7.0% | / | -3.4% | 44.7µM* | -3.9%
Cc1cc(C)c(NC(=O)CSc2nc(=O)n(Cc3ccncc3)c3c2CCC3)c(C)c1 | / | / | / | 1.4% | 1.4% | /
